Holding throughout (experiment): DAPPL (digital affinity profiling via proximity ligation, sequencing); 10 mM Tris-HCl pH 7.5, 50 mM NaCl, 1 mM DTT, 4% glycerol, room temperature, 30 min; GST-TFs on glutathione beads, 16-mer random dsDNA library, 0.1% formaldehyde crosslink after washing; high values mean tight binding
In one experiment the target is T1, FEV (Homo sapiens, UniProt Q99581 1-238).
T1 sequence: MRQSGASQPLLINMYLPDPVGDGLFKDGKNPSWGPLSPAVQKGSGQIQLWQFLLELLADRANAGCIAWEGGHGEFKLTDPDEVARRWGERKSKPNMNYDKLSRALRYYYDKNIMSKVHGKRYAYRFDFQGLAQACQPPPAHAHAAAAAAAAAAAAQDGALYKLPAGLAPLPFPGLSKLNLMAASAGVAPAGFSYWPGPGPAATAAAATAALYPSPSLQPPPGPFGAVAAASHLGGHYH
The following applies: protein: recombinant; tags: N-terminal GST; dsDNA, one strand shown. The gist of the method:
(§1)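 A tag-only sample was pooled with DNA-barcoded human transcription factors that had been expressed in yeast as GST fusions and captured on glutathione beads. The pools were incubated for 30 min at room temperature with 200 nmole of a random double-stranded 16-mer DNA library in Tris/NaCl/DTT/glycerol buffer, then washed, crosslinked with 0.1% formaldehyde, proximity-ligated (BsaI/T4 ligase, 1 h, 37 °C), PCR-amplified and sequenced on an Illumina NextSeq500. Binding signal is each hexamer's read frequency for a factor divided by its frequency for the tag-only sample.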

A further experiment concerns the target ETV5 (Homo sapiens, UniProt P41161 1-510). The note with it: protein: recombinant; tags: N-terminal GST; dsDNA, one strand shown. In outline: as §1
A further experiment concerns the target HSF1 (Homo sapiens, UniProt Q00613 1-529). The note with it: protein: recombinant; tags: N-terminal GST; chain copies: 3; dsDNA, one strand shown. The gist of the method:
as §1

The target in another experiment is T2, SPIC (Homo sapiens, UniProt Q8N5J4 1-248).
T2 sequence: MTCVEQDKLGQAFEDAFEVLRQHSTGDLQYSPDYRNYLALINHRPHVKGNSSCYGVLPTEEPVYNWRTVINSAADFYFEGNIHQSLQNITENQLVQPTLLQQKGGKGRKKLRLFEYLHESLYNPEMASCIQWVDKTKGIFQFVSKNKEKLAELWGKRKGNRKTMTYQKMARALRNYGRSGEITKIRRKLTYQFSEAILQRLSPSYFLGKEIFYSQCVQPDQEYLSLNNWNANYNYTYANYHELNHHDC
The note with it: protein: recombinant; tags: N-terminal GST; dsDNA, one strand shown. The gist of the method:
as §1

A further experiment concerns the target ELF4 (Homo sapiens, UniProt Q99607 1-663). The following applies: protein: recombinant; tags: N-terminal GST; dsDNA, one strand shown. The gist of the method: as §1
Another experiment addresses T3, ELK4 (Homo sapiens, UniProt P28324-2 1-405).
T3 sequence: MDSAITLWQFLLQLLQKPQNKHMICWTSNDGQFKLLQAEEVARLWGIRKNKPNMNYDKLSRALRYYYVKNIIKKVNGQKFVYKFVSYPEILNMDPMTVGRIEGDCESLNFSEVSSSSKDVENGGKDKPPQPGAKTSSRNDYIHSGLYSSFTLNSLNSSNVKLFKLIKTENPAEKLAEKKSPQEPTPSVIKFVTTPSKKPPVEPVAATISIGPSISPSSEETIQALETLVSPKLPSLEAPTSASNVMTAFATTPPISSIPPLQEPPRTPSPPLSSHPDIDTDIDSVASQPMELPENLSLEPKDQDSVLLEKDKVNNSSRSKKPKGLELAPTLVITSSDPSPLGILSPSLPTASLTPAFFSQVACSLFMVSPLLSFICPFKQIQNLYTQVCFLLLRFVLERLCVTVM
The note with it: protein: recombinant; tags: N-terminal GST; dsDNA, one strand shown. In outline:
as §1

In a further experiment the target is T4, ETV2 (Homo sapiens, UniProt O00321 1-342).
T4 sequence: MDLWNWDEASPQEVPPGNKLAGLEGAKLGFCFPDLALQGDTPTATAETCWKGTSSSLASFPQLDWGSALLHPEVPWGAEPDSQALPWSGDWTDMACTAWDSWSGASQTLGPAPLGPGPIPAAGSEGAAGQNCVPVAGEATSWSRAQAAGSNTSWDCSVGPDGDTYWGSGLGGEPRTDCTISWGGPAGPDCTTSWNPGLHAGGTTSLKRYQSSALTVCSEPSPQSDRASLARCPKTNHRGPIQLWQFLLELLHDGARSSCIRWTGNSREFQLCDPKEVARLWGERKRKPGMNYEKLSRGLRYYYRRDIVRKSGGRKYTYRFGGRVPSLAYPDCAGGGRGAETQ
The note with it: protein: recombinant; tags: N-terminal GST; dsDNA, one strand shown. In outline: as §1

In the next experiment the target is T5, ELF3 (Homo sapiens, UniProt P78545 1-371).
T5 sequence: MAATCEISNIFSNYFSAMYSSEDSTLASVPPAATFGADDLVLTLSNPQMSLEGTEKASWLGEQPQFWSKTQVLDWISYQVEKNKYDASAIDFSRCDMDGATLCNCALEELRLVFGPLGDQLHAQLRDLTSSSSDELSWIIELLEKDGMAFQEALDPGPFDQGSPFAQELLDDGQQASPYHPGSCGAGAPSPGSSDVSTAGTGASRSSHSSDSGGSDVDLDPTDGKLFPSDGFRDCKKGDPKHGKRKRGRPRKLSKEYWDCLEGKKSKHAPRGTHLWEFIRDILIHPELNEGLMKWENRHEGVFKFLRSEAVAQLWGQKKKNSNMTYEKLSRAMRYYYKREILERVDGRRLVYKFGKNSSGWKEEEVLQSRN
The note with it: protein: recombinant; tags: N-terminal GST; dsDNA, one strand shown. The gist of the method: as §1

The next experiment has as its target CRX (Homo sapiens, UniProt O43186 1-299). The following applies: protein: recombinant; tags: N-terminal GST; dsDNA, one strand shown. The gist of the method:
as §1

Another experiment addresses ETV1 (Homo sapiens, UniProt P50549 1-477). The following applies: protein: recombinant; tags: N-terminal GST; dsDNA, one strand shown. The gist of the method:
as §1

The target of a further experiment is T6, ERF (Homo sapiens, UniProt P50548 1-548).
T6 sequence: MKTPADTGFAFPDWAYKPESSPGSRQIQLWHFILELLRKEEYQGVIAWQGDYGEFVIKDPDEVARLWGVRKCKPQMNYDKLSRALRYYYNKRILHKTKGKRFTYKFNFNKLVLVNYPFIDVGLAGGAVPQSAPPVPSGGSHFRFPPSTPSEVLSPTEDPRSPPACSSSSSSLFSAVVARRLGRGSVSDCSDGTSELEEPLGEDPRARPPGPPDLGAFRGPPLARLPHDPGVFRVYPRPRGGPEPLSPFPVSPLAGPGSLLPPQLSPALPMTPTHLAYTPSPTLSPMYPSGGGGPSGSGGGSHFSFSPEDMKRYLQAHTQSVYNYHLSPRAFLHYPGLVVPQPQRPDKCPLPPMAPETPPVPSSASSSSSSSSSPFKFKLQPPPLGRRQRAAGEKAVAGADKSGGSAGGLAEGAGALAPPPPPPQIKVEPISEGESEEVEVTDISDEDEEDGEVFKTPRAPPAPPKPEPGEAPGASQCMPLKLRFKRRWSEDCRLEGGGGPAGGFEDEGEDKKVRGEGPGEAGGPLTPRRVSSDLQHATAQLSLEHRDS
The following applies: protein: recombinant; tags: N-terminal GST; dsDNA, one strand shown. In outline: as §1

In another experiment the target is T7, ETV3L (Homo sapiens, UniProt Q6ZN32 1-361).
T7 sequence: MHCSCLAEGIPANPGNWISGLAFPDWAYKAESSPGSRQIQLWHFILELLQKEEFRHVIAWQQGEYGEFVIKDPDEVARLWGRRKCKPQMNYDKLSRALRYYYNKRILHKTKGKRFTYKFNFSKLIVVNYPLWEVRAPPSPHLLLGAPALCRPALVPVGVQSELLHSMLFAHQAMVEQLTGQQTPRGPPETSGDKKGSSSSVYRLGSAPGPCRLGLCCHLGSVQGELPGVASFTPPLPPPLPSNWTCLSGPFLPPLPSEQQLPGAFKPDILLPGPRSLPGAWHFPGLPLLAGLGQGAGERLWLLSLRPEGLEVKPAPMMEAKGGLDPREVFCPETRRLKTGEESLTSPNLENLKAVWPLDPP
The note with it: protein: recombinant; tags: N-terminal GST; dsDNA, one strand shown. The gist of the method: as §1

For a further experiment, the target named is T8, ETS2 (Homo sapiens, UniProt P15036 1-469).
T8 sequence: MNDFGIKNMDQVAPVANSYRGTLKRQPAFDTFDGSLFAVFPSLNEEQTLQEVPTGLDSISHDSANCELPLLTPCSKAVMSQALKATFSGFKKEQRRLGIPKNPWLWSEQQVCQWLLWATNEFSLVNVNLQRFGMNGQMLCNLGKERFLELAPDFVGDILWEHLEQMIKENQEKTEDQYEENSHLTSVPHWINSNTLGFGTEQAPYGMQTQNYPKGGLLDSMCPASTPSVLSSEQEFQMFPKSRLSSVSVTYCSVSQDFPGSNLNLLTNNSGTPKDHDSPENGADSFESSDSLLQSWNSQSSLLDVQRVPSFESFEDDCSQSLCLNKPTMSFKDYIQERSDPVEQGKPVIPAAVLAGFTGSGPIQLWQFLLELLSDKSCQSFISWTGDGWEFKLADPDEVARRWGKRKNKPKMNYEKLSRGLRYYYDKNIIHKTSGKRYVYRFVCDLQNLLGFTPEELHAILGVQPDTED
The following applies: protein: recombinant; tags: N-terminal GST; dsDNA, one strand shown. In outline: as §1

Another experiment addresses T9, SPDEF (Homo sapiens, UniProt O95238 1-335).
T9 sequence: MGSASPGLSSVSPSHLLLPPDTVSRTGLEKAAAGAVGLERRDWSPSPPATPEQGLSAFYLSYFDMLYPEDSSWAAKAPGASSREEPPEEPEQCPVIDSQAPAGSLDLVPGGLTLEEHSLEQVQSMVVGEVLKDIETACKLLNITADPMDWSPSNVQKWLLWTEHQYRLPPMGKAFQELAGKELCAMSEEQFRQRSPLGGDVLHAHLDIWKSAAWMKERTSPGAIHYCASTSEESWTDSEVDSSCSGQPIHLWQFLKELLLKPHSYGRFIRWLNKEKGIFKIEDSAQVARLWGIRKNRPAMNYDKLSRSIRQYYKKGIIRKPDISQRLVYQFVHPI
The following applies: protein: recombinant; tags: N-terminal GST; dsDNA, one strand shown. The gist of the method:
as §1

In another experiment the target is T10, ETV7 (Homo sapiens, UniProt Q9Y603 1-341).
T10 sequence: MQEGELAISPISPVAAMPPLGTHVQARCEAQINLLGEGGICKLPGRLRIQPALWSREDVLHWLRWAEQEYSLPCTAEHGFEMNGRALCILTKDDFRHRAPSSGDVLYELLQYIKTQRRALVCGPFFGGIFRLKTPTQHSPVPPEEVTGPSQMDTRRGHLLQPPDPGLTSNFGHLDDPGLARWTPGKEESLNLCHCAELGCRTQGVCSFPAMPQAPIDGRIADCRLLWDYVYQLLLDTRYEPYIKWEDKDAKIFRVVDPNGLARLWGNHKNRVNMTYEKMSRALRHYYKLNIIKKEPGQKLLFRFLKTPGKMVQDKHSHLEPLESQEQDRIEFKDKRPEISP
The note with it: protein: recombinant; tags: N-terminal GST; dsDNA, one strand shown. The gist of the method:
as §1

Another experiment deals with T11, ELF5 (Homo sapiens, UniProt Q9UKW6-2 1-255).
T11 sequence: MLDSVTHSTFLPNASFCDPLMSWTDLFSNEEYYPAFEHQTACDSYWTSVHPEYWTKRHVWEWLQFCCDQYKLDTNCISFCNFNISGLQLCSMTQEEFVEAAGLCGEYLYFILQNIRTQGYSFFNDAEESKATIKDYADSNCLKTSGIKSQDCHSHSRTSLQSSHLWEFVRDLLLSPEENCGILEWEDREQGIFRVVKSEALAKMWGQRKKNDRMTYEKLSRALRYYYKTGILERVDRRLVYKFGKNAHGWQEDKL
The note with it: protein: recombinant; tags: N-terminal GST; dsDNA, one strand shown. In outline: as §1

In the next experiment the target is T12, ETV3 (Homo sapiens, UniProt P41162-2 1-143).
T12 sequence: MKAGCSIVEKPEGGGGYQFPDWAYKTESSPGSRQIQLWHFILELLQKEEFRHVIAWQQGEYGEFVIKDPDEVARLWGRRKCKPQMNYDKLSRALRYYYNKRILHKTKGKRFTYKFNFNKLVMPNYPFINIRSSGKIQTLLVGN
The following applies: protein: recombinant; tags: N-terminal GST; dsDNA, one strand shown. In outline:
as §1

The target of the next experiment is ETV6 (Homo sapiens, UniProt P41212 1-452). The following applies: protein: recombinant; tags: N-terminal GST; dsDNA, one strand shown. In outline: as §1
Sequence of ETV6 (P41212 whole entry): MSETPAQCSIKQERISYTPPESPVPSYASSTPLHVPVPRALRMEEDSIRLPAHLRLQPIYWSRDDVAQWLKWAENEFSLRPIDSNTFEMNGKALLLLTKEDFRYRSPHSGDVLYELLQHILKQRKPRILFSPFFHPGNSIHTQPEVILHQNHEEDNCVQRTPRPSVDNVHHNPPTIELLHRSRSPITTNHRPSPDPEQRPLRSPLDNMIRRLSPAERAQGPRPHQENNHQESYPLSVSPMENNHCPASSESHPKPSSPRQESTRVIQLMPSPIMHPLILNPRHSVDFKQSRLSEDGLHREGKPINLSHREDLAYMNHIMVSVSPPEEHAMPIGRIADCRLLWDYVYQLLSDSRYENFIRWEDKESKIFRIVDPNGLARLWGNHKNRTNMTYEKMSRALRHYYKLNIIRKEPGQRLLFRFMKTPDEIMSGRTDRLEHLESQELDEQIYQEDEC

Sequence of ETV5 (P41161 whole entry): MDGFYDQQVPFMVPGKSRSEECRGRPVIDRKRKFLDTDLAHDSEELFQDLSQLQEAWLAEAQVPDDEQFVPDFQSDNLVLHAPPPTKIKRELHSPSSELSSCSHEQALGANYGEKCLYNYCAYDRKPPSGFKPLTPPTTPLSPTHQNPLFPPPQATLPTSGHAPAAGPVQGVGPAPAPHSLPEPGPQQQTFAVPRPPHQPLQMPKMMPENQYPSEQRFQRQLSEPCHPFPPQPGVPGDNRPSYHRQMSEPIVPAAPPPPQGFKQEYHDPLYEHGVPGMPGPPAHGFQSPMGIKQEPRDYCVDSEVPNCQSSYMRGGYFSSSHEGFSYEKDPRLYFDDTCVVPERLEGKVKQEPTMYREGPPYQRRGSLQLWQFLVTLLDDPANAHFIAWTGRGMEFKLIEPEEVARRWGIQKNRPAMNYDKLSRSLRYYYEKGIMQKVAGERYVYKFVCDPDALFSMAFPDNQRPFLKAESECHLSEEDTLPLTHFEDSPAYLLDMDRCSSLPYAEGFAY
Sequence of ETV1 (P50549 whole entry): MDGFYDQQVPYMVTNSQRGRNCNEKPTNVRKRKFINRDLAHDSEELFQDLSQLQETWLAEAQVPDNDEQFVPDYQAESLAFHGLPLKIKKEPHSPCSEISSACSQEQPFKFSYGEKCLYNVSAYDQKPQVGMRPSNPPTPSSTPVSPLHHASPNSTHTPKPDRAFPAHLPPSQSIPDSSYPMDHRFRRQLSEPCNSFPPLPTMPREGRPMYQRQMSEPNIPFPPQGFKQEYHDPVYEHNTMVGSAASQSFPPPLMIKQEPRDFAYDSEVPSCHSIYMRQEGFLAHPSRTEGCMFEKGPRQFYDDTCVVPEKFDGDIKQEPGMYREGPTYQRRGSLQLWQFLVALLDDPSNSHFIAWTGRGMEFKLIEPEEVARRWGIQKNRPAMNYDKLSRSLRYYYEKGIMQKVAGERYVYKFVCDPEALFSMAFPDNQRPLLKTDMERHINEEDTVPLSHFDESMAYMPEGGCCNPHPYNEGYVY
Sequence of ELF4 (Q99607 whole entry): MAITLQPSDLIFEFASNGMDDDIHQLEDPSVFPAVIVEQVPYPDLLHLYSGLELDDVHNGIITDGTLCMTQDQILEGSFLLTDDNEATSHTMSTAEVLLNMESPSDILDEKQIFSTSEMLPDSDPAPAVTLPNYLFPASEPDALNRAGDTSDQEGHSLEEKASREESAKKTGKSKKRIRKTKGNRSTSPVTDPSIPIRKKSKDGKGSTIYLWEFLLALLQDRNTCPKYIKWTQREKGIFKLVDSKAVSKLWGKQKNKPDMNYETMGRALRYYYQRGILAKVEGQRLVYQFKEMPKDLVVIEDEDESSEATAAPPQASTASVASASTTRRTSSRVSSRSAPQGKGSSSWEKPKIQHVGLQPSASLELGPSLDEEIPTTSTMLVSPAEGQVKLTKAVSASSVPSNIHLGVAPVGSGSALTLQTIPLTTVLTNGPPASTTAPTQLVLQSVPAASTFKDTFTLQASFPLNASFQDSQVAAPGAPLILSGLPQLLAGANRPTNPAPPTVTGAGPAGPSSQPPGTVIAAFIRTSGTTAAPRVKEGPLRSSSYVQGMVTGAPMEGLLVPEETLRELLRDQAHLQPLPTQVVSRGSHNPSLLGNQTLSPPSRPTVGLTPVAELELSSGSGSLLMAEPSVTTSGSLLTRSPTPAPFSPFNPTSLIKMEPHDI
Sequence of CRX (O43186 whole entry): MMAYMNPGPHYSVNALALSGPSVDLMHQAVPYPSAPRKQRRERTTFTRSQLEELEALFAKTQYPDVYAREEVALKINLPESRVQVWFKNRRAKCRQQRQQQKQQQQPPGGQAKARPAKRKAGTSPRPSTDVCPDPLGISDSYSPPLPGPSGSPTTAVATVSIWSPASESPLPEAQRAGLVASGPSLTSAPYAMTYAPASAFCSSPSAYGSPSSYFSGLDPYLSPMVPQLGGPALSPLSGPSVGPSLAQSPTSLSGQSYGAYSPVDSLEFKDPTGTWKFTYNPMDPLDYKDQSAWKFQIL
Sequence of HSF1 (Q00613 whole entry): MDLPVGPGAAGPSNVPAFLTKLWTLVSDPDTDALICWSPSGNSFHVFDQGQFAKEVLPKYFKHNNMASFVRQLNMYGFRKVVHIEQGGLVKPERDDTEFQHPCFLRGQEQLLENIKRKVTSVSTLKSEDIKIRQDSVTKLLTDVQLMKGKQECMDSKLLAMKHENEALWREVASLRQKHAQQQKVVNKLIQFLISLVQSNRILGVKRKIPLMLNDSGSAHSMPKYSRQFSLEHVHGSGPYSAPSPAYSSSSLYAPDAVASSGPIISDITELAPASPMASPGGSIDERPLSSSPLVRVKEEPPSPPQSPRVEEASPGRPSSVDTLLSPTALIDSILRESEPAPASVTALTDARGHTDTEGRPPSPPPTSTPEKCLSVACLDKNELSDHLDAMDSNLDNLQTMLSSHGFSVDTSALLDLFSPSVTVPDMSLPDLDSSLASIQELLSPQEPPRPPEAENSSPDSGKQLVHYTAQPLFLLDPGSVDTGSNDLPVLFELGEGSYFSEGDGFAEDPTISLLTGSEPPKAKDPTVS

As for TTTTCA, the binding signal with FEV is 1.17 fold enrichment (6-mer frequency, TF over GST control); with ETV5, 1.2 fold enrichment (6-mer frequency, TF over GST control); with HSF1, 1.14 fold enrichment (6-mer frequency, TF over GST control); with SPIC it was 1.22 fold enrichment (6-mer frequency, TF over GST control); with ELF4, 1.27 fold enrichment (6-mer frequency, TF over GST control); with ELK4, 1.2 fold enrichment (6-mer frequency, TF over GST control). Besides, the binding signal in the experiment with ETV2 is 1.24 fold enrichment (6-mer frequency, TF over GST control); in the experiment with ELF3, 1.31 fold enrichment (6-mer frequency, TF over GST control); in the experiment with CRX it was 1.28 fold enrichment (6-mer frequency, TF over GST control); with ETV1 it was 1.22 fold enrichment (6-mer frequency, TF over GST control); in the experiment with ERF, 1.24 fold enrichment (6-mer frequency, TF over GST control); with ETV3L, 1.26 fold enrichment (6-mer frequency, TF over GST control). In addition, the binding signal with ETS2 was 1.14 fold enrichment (6-mer frequency, TF over GST control); with SPDEF, 1.18 fold enrichment (6-mer frequency, TF over GST control); with ETV7 it was 1.26 fold enrichment (6-mer frequency, TF over GST control); with ELF5 it was 1.25 fold enrichment (6-mer frequency, TF over GST control); in the experiment with ETV3, 1.31 fold enrichment (6-mer frequency, TF over GST control); with ETV6 it was 1.21 fold enrichment (6-mer frequency, TF over GST control).

The values above are taken from paper PMC7862700, “An all-to-all approach to the identification of sequence-specific readers for epigenetic DNA modifications on cytosine”.
